Assay results: PubChem BioAssay (EPA / NIEHS)
Where “and” joins values, the source holds several entries; their conditions need not be identical. Identical values can stand only once. Where a structure was tested more than once in an assay, its records may differ in their call. Calls of active or inactive are those of the source. How the source made its calls: active means hit-call score of the fitted dose curve at least 0.9, where 1 is the maximum; inactive means score below 0.9.

Key:
[1] = ATG_M_61_CIS: Attagene CIS-FACTORIAL HepG2 Assay for M61 Transcription Factor (Internal Marker) (AID 2282937); settings: HepG2 Attagene CIS-FACTORIAL M61 internal marker reporter; actives raise or lower the signal
In short: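 Using transiently transfected HepG2 liver cells, reporter transcript levels were assessed 24 h post-dosing by RT-PCR and capillary electrophoresis. Changes in either direction were fitted relative to DMSO controls.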

[2] = ATG_EGR_CIS: Attagene CIS-FACTORIAL HepG2 Assay for human Early Growth Response 1 (EGR1) (AID 2282938); settings: HepG2 Attagene CIS-FACTORIAL EGR reporter mRNA; actives raise or lower the signal
In short: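 Fluorescent capillary-electrophoresis signal of reporter cDNA fragments serves as read-out. HepG2 cells bear transiently transfected cis-promoter reporter units and are exposed 24 h; gain- or loss-of-signal is fitted against DMSO.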

[3] = ATG_M_19_CIS: Attagene CIS-FACTORIAL HepG2 Assay for M19 Transcription Factor (Internal Marker) (AID 2282939); settings: HepG2 Attagene CIS-FACTORIAL M19 internal marker reporter; actives raise or lower the signal
In short: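 Background-control endpoint from a multiplexed HepG2 reporter panel. Cells carrying cis-regulated reporter constructs are treated 24 h, then reporter transcripts are amplified, fluorescently labelled and sized by capillary electrophoresis. DMSO defines baseline.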

[4] = ATG_ERE_CIS: Attagene CIS-FACTORIAL HepG2 Assay for Estrogen Response Element (ERE) (AID 2282940); settings: HepG2 ERE cis-reporter, Attagene RNA transcript; actives raise or lower the signal
In short: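 Cells used were human hepatoma HepG2, transfected with multiple reporter transcription units under cis-regulatory promoters. Reporter mRNA, read 24 h post-dosing via fluorescent RT-PCR products on capillary electrophoresis, was fitted bidirectionally relative to DMSO.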

[5] = target: Hepatocyte nuclear factor 3-beta (Homo sapiens) (UniProt Q9Y261); test: ATG_FoxA2_CIS: Attagene CIS-FACTORIAL HepG2 Assay for human Forkhead box A2 (FOXA2) (AID 2282942); settings: HepG2 cis-reporter transcription factor activity, 24 h; actives raise or lower the signal
Sequence of Hepatocyte nuclear factor 3-beta (Homo sapiens) (Q9Y261 whole entry, looked up, the tested form may be a part): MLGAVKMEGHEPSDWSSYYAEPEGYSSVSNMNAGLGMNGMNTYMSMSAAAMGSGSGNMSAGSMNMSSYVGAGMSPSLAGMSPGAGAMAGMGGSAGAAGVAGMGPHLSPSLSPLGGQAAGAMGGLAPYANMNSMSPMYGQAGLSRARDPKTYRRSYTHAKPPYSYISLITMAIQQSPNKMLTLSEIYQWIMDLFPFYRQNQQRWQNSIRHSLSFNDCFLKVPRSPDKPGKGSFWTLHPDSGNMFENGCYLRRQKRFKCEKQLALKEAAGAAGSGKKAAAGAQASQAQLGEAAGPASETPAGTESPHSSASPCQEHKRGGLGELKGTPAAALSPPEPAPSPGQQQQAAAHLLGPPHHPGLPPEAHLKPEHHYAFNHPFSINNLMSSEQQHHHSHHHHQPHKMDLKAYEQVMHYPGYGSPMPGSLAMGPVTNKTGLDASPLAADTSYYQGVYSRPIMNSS
In short: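 Fluorescence signal of reporter cDNA fragments, separated by capillary electrophoresis, reflects endogenous transcription factor activity in transfected HepG2 after 24 h. Both increases and decreases fitted against DMSO.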

[6] = ATG_GATA_CIS: Attagene CIS-FACTORIAL HepG2 Assay for human GATA Binding Protein (AID 2282944); settings: HepG2 GATA cis-element reporter, Attagene multiplex mRNA; actives raise or lower the signal
In short: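 Endogenous transcription factor activity was captured through cis-promoter-driven reporters in transfected HepG2 cells. After 24 h exposure, reporter transcripts were quantified by RT-PCR with fluorescent capillary electrophoresis, and responses fitted both directions against DMSO.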

[7] = ATG_GLI_CIS: Attagene CIS-FACTORIAL HepG2 Assay for human Zinc Finger Protein GLI1 (AID 2282945); settings: HepG2, Attagene cis-factorial reporter mRNA, GLI element; actives raise or lower the signal
In short: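 HepG2 cells transiently transfected with cis-promoter multiplexed reporter units report endogenous transcription factor activity. After 24 h chemical exposure, reporter mRNA was quantified by RT-PCR, 6-FAM labelling, HpaI digestion and capillary electrophoresis, with bidirectional fitting against DMSO.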

[8] = target: Bile acid receptor (Homo sapiens) (UniProt Q96RI1); test: ATG_IR1_CIS: Attagene CIS-FACTORIAL HepG2 Assay for human Nuclear Receptor Subfamily 1 Group H Member 4 (NR1H4), IR1 submotif (AID 2282946); settings: IR1 reporter transcription, actives raise or lower the signal
Sequence of Bile acid receptor (Homo sapiens) (Q96RI1 whole entry, looked up): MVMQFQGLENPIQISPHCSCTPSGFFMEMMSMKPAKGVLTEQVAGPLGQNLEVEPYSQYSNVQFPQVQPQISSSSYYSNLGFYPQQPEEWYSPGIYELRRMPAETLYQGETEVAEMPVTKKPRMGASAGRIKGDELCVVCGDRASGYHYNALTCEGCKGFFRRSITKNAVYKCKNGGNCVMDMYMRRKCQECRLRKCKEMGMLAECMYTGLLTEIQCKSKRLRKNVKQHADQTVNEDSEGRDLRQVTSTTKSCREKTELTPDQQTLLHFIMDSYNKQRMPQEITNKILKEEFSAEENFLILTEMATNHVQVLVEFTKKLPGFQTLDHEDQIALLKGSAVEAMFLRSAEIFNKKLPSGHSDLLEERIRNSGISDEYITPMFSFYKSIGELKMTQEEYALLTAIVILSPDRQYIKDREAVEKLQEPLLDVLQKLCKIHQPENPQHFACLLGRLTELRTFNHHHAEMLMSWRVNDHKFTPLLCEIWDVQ
In short: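 Readout: reporter transcript levels by RT-PCR with fluorescent capillary electrophoresis, from HepG2 cells transiently transfected with multiplexed cis-regulated reporters and dosed 24 h. Gain- or loss-of-signal fitted versus DMSO negative control.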

[9] = ATG_GRE_CIS: Attagene CIS-FACTORIAL HepG2 Assay for human Glucocorticoid Response Elements (GRE) (AID 2282947); settings: HepG2 GRE cis-reporter, Attagene multiplex mRNA; actives raise or lower the signal
In short: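 Cells (HepG2) bearing transfected cis-promoter reporter transcription units were treated with chemical for 24 hours. Reporter mRNA was measured via RT-PCR with capillary electrophoresis, and activity was fitted in both directions relative to DMSO.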

[10] = ATG_ISRE_CIS: Attagene CIS-FACTORIAL HepG2 Assay for human Interferon Regulatory Factor 1 (IRF1) binding to an Interferon-Stimulated Response Element (ISRE) (AID 2282948); settings: HepG2 ISRE cis-reporter (Attagene), mRNA transcription readout; actives raise or lower the signal
In short: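 Multiplexed mRNA reporter readout in human liver HepG2 cells: cis-element-driven reporters transfected, compound added for 24 h, transcripts amplified, fluorescently labelled and sized by capillary electrophoresis; curve fitting bidirectional against DMSO.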

[11] = ATG_M_32_CIS: Attagene CIS-FACTORIAL HepG2 Assay for M32 Transcription Factor (Internal Marker) (AID 2282949); settings: HepG2 Attagene cis-factorial M32 reporter, mRNA; actives raise or lower the signal;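 further: background control marker of the multiplexed CIS panel rather than a real target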
In short: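 HepG2 human liver cells transiently transfected with cis-promoter-driven multiple reporter transcription units, dosed 24 h. Reporter mRNA quantified by RT-PCR, FAM-labelled primer extension, HpaI digest and capillary electrophoresis; bidirectional fit versus DMSO baseline.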

[12] = ATG_M_06_CIS: Attagene CIS-FACTORIAL HepG2 Assay for M06 Transcription Factor (Internal Marker) (AID 2282950); settings: HepG2 Attagene CIS-FACTORIAL M06 internal marker reporter; actives raise or lower the signal
In short: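 Steps: transfect HepG2 with multiplexed cis-element reporter constructs; dose chemical 24 h; extract RNA with DNase treatment; reverse-transcribe, PCR-amplify, 6-FAM label, HpaI digest; separate fragments by capillary electrophoresis. Activity fitted both directions versus DMSO.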

[13] = target: Hypoxia-inducible factor 1-alpha (Homo sapiens) (UniProt Q16665); test: ATG_HIF1a_CIS: Attagene CIS-FACTORIAL HepG2 Assay for human Hypoxia Inducible Factor 1 (HIF1A) (AID 2282951); settings: HepG2 Attagene cis-factorial HIF1a reporter transcription; actives raise or lower the signal
Sequence of Hypoxia-inducible factor 1-alpha (Homo sapiens) (Q16665 whole entry, looked up): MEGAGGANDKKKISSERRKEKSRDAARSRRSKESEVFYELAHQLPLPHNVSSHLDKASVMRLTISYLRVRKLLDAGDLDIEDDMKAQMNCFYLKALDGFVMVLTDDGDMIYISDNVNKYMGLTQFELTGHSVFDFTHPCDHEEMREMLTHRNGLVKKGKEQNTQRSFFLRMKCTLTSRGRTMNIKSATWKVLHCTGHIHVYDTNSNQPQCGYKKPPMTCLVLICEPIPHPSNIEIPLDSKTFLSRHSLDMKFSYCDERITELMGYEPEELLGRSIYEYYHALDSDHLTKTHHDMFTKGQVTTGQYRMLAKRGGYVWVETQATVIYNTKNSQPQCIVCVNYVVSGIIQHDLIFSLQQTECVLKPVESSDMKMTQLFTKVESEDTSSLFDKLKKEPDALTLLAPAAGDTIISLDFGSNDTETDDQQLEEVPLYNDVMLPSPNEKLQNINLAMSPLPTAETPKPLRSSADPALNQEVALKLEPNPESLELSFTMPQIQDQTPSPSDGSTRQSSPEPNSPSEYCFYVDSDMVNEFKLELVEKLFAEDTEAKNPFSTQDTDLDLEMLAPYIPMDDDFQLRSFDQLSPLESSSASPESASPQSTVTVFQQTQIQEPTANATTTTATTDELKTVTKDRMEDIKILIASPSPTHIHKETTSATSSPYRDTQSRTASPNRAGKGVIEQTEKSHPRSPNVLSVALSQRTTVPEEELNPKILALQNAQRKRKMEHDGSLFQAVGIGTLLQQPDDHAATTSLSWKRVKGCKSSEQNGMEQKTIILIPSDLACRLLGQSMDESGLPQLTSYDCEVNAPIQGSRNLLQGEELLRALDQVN
In short: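 Endogenous-TF cis reporter readout, human HepG2 cells, 24 h incubation; mRNA detected via RT-PCR and capillary electrophoresis fluorescence; DMSO-normalised bidirectional fitting.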

[14] = target: Hepatocyte nuclear factor 6 (Homo sapiens) (UniProt Q9UBC0); test: ATG_HNF6_CIS: Attagene CIS-FACTORIAL HepG2 Assay for human Hepatocyte Nuclear Factor 6 (HNF6) (AID 2282952); settings: HepG2 Attagene cis-factorial HNF6 reporter transcription; actives raise or lower the signal
Sequence of Hepatocyte nuclear factor 6 (Homo sapiens) (Q9UBC0 whole entry, looked up): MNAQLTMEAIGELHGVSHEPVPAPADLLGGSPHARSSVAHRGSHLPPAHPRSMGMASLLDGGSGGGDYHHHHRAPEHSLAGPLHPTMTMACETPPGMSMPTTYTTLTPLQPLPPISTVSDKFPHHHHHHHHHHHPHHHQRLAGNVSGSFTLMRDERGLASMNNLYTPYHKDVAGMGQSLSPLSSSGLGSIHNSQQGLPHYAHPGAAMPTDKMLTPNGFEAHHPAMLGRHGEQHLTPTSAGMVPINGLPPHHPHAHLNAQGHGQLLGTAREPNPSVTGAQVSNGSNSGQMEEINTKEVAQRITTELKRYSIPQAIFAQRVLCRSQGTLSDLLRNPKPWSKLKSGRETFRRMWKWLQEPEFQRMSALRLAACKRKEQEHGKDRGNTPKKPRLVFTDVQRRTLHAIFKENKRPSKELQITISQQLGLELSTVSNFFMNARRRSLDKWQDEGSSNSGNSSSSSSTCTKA
In short: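 Endogenous factor activity read in transiently transfected HepG2 via promoter-regulated reporter transcripts. RNA harvested 24 h post-dosing, reverse-transcribed, PCR-amplified, FAM-labelled, HpaI-digested and resolved by capillary electrophoresis; fitted in both directions against DMSO.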

[15] = target: Heat shock factor protein 1 (Homo sapiens) (UniProt Q00613); test: ATG_HSE_CIS: Attagene CIS-FACTORIAL HepG2 Assay for human Heat Shock Transcription Factor 1 (HSE) (AID 2282953); settings: HepG2 HSE cis-reporter, Attagene RNA transcription; actives raise or lower the signal
Sequence of Heat shock factor protein 1 (Homo sapiens) (Q00613 whole entry, looked up, the tested form may be a part): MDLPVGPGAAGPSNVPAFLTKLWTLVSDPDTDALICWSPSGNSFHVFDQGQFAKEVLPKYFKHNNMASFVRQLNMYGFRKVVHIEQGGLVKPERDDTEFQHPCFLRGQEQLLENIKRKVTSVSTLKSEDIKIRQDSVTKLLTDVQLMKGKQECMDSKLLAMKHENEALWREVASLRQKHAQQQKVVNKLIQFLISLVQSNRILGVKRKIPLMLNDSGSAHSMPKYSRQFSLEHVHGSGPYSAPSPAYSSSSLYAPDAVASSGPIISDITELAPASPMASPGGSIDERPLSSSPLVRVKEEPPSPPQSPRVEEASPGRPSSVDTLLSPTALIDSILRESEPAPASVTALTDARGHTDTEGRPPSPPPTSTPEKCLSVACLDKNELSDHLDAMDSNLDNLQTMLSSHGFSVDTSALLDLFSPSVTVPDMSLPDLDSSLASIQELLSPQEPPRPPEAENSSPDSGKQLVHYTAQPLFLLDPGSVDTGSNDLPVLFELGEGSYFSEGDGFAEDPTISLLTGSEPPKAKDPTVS
In short: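 Cells were transfected with cis-element-driven reporter constructs, dosed for 24 h, then total RNA was reverse-transcribed and reporter cDNA amplified, FAM-labelled and digested with HpaI. Fragments were resolved by capillary electrophoresis; gain or loss was fitted against DMSO.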

[16] = ATG_PBREM_CIS: Attagene CIS-FACTORIAL HepG2 Assay for human Phenobarbital-responsive Enhancer Module (PBREM) (AID 2282955); settings: HepG2 PBREM cis-reporter, Attagene multiplexed transcription; actives raise or lower the signal
In short: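 Readout: reporter mRNA, fluorescent RT-PCR fragments separated by capillary electrophoresis. System: HepG2 transiently transfected with cis-regulated reporter units. Exposure: 24 h. Analysis: bidirectional, DMSO baseline.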

[17] = target: Paired box protein Pax-6 (Homo sapiens) (UniProt P26367); test: ATG_Pax6_CIS: Attagene CIS-FACTORIAL HepG2 Assay for human Paired Box 6 (PAX6) (AID 2282956); settings: HepG2 CIS-FACTORIAL PAX6 reporter transcription, RNA readout; actives raise or lower the signal
Sequence of Paired box protein Pax-6 (Homo sapiens) (P26367 whole entry, looked up): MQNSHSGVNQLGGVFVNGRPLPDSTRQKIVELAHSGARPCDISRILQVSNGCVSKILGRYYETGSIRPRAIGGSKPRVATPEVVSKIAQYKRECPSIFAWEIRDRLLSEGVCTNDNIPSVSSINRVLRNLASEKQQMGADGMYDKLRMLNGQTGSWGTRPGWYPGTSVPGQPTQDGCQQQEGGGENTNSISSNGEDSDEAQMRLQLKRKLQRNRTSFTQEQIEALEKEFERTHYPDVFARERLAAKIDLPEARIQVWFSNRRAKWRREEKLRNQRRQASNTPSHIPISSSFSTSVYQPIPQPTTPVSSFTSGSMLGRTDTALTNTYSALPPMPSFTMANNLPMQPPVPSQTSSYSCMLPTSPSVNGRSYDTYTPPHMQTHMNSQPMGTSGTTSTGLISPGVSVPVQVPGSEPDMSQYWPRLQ
In short: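 Fluorescent RT-PCR products separated by capillary electrophoresis report PAX6-linked promoter mRNA in HepG2 cells 24 h post-dose. Curves fitted bidirectionally, DMSO as negative control.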

[18] = ATG_FoxO_CIS: Attagene CIS-FACTORIAL HepG2 Assay for human Forkhead box O (FoxO) (AID 2282943); settings: HepG2 Attagene cis-reporter, FoxO element, mRNA; actives raise or lower the signal
In short: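 24 h chemical exposure, HepG2 with transient cis-MRTU transfection. RNA extraction, oligo(dT) RT, reporter-specific PCR, primer-extension labelling, HpaI digestion, CE fragment analysis; bidirectional fit, DMSO baseline.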

[19] = ATG_Ets_CIS: Attagene CIS-FACTORIAL HepG2 Assay for human Erythroblast Transformation Specific (ETS) (AID 2282941); settings: HepG2 ETS cis-reporter transcription, actives raise or lower the signal
In short: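 Cis-regulated reporter mRNA induction in HepG2 (transient transfection), 24 h exposure, RT-PCR plus capillary electrophoresis detection; DMSO serves as negative control and baseline.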

[20] = ATG_MRE_CIS: Attagene CIS-FACTORIAL HepG2 Assay for human Metal Responsive Element (MRE) (AID 2282954); settings: HepG2 MRE cis-reporter transcription, Attagene multiplex; actives raise or lower the signal
In short: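 Cells were transfected with cis-promoter reporter transcription units, then dosed for 24 h. RNA was reverse-transcribed, amplified, fluorescently labelled and resolved by capillary electrophoresis, and activity was fitted in both directions relative to DMSO.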

Measured: AC50

O=C(c1ccc(O)cc1O)c1ccc(O)cc1O
active: [4] 843 nM [middle of 4 runs] | [10] 100 µM | [15] 41.3 µM [middle of 4 runs]
inactive: [1] | [2] | [3] | [5] | [6] | [7] | [8] | [9] | [10] | [11] | [12] | [13] | [14] | [16] | [17]

CC(C)CCCCCCc1ccc(O)cc1
active: [2] 17.7 µM and 17.3 µM | [4] 644 nM [middle of 4 runs] | [5] 21.8 µM | [8] 17.9 µM | [10] 18.4 µM and 13.7 µM | [11] 18 µM and 17.2 µM | [15] 15.3 µM and 19.9 µM and 17 µM | [16] 15.8 µM | [17] 17.9 µM and 20.8 µM and 19.9 µM
inactive: [1] | [2] | [3] | [5] | [6] | [8] | [9] | [10] | [11] | [12] | [13] | [14] | [15] | [16] | [17]

OB(O)O
not listed: [7] | [19] | [20]
inactive: all other assays above

CCCCCOC(=O)COc1cc(N2C(=O)C3=C(CCCC3)C2=O)c(F)cc1Cl
active: [15] 87.6 µM
not listed: [8] | [16] | [19] | [20]
inactive: all other assays above

CCCCC(CC)CN1C(=O)C2C3C=CC(C3)C2C1=O (stereo unspecified)
active: [13] 50 µM | [16] 50 µM
not listed: [7] | [8] | [19] | [20]
inactive: all other assays above

CCCCOC(=O)C(C)Oc1ccc(Oc2ccc(C(F)(F)F)cn2)cc1 (stereo unspecified)
inactive: all assays above

CCSC(=O)N(CC(C)C)CC(C)C
not listed: [8] | [18] | [19] | [20]
inactive: all other assays above

COC(=O)c1cccc(C)c1S(=O)(=O)NC(=O)Nc1nc(OCC(F)(F)F)nc(N(C)C)n1
inactive: all assays above

COC(=O)c1ccccc1S(=O)(=O)NC(=O)Nc1nc(OC(F)F)cc(OC(F)F)n1
not listed: [19]
inactive: all other assays above

O=C(c1ccccc1)C1CCCCC1
inactive: [1] | [2] | [3] | [5] | [6] | [7] | [8] | [9] | [10] | [11] | [12] | [13] | [14] | [15] | [16] | [17]
active: [4] 17.4 µM [middle of 4 runs] | [16] 53.2 µM

CN(C)C(=O)Nc1ccc(Cl)c(Cl)c1
inactive: [1] | [2] | [3] | [4] | [19] | [5] | [18] | [6] | [7] | [9] | [10] | [11] | [12] | [13] | [14] | [15] | [16] | [17]
active: [2] 60.3 µM | [13] 62.6 µM

CC(=O)S[C@@H]1CC2=CC(=O)CC[C@]2(C)[C@H]2CC[C@@]3(C)[C@@H](CC[C@@]34CCC(=O)O4)[C@H]12
active: [2] 17.6 µM and 27.2 µM | [19] 100 µM | [10] 48.9 µM and 26.1 µM and 48.1 µM | [15] 171 µM
inactive: [1] | [2] | [3] | [4] | [19] | [5] | [18] | [6] | [9] | [10] | [11] | [12] | [13] | [14] | [15] | [16] | [17]

COc1c(Cl)ccc(Cl)c1C(=O)O
not listed: [7] | [8] | [9] | [19]
inactive: all other assays above
